Screens (PubChem BioAssay)
RGS12 GoLoco inh: qHTS Assay for Inhibitors of RGS12 GoLoco Motif Activity (Red Fluorophore). Guanine nucleotide-binding protein G(i) subunit alpha-1 (Homo sapiens), P63096. Gai1:RGS12 GoLoco peptide FP, rhodamine, 10 min. Potency, µM (highest dose often 61.6 µM), actives largely listed as inhibitors. hit rate 0.44% among 230,000; active means well fitted inhibition curve with a large enough effect, not every such curve was filed as active; inactive means no such curve, though single readings can be large or run the other way; further: nearly all actives have a fitted effect of over 30% in size
RECQ1 inh-1: qHTS Assay for Inhibitors of RecQ-Like Dna Helicase 1 (RECQ1); hit rate 0.54% among 240,000; Potency, µM (doses to about 57.3 µM), actives largely listed as inhibitors; AID 2549, 2010; RECQ1 DNA unwinding, red fluorescence kinetic read; further: nearly all actives have a fitted effect of over 30% in size
Target sequence (P46063 whole entry, looked up): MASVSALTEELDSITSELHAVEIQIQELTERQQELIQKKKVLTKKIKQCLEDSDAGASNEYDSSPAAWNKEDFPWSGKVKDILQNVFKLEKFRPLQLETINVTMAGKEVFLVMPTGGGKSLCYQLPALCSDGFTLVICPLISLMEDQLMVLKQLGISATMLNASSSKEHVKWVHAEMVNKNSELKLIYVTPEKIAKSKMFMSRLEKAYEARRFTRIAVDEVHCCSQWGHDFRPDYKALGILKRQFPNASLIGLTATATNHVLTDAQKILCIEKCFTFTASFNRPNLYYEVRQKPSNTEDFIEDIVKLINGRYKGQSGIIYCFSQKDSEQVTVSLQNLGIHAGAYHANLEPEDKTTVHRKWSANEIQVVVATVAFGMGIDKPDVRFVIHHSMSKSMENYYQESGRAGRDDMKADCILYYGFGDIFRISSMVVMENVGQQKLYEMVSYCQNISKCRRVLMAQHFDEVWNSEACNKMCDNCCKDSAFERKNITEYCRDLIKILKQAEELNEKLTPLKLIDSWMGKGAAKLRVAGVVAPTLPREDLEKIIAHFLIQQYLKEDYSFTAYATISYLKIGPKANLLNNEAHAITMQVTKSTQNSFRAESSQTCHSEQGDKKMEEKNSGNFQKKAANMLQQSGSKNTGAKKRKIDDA
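50 nM RECQ1T1 preincubated 15 min with compound in Tris pH 8.0 buffer with MgCl2, DTT, Tween-20 and 2.5 ug/ml poly(dI-dC); started with 200 nM TAMRA/BHQ-2 forked duplex and 2 mM ATP. Unwinding read as fluorescence (525/598 nm), two reads 2 h apart.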
BLM helicase inh: qHTS Assay for Inhibitors of Bloom's syndrome helicase (BLM); RecQ-like DNA helicase BLM (Homo sapiens), P54132; recombinant BLM DNA unwinding, fluorescence dequenching; Potency, µM (top dose mostly 56.1 µM), usual class: inhibitors; hit rate 0.2% among 350,000; further: nearly all actives have a fitted effect of over 35% in size
TexasRed fluor: Total Fluorescence Counterscreen for Inhibitors of the Interaction of Thyroid Hormone Receptor and Steroid Receptor Coregulator 2; Potency, µM (highest dose often 106 µM); TRb/SRC2 Texas Red total fluorescence interference; hit rate 0.29% among 280,000; AID 1479, 2009; active means well fitted curve in either direction with a large enough effect; inconclusive means small, poorly fitted or top-dose-only effect
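Flags fluorescent or light-absorbing compounds by total fluorescence, S + 2P, at 555 nm excitation and 632 nm emission. Mixture: 20 nM Texas Red SRC2 peptide, 0.6 uM human TRb LBD, 1 uM T3, 5% DMSO; compound exposure 5 h at ambient temperature.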
APEX1 inh: qHTS Assay for Inhibitors of the Human Apurinic/apyrimidinic Endonuclease 1 (APE1); recombinant APE1, TAMRA/BHQ-2 abasic DNA cleavage fluorescence; hit rate 0.35% among 350,000; Potency, µM (highest dose often 65.8 µM), usual class: inhibitors; further: nearly all actives have a fitted effect of over 55% in size
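Enzyme (0.75 nM final) and test compound are incubated 15 min at room temperature before adding 50 nM quenched THF abasic-site duplex. Cleavage dequenches TAMRA, followed at 525/598 nm over three reads one minute apart.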
TRb SRC2 PPI: qHTS for Inhibitors of the Interaction of Thyroid Hormone Receptor and Steroid Receptor Coregulator 2; hit rate 0.065% among 280,000; Thyroid hormone receptor beta (Homo sapiens), P10828; TRbeta-SRC2 peptide binding, fluorescence polarization; receptor liganded with 1 µM T3; Potency, µM (top dose mostly 106 µM), actives largely listed as inhibitors; AID 1469, 2008; further: nearly all actives have a fitted effect of over 50% in size
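Binding of a 20-amino-acid Texas Red SRC2 peptide (20 nM) to TRb ligand-binding domain (0.6 uM) with agonist T3 at 1 uM was followed by fluorescence polarization after a 5 hr room-temperature incubation.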
RECQ1 conf: Confirmation qHTS Assay for Inhibitors of RecQ-Like Dna Helicase 1 (RECQ1); hit rate 28% among 610; Potency, µM (series often up to 229 µM), actives largely listed as inhibitors; AID 2708, 2010; shares compounds with RECQ1 inh-1; RECQ1 helicase DNA unwinding, fluorescence; further: nearly all actives have a fitted effect of over 45% in size
ADP FP counter: Counterscreen for RECQ1 Inhibitors: ADP Fluorescence Polarization Displacement Assay | shares compounds with RECQ1 inh-1 | ADP fluorescence polarization displacement counterscreen | Potency, µM (series often up to 228 µM), usual class: inhibitors | hit rate 27% among 530 | AID 2711, 2010; further: nearly all actives have a fitted effect of over 45% in size
RECQ1 inh-2: Confirmation qHTS Assay for Inhibitors of RecQ-Like Dna Helicase 1 (RECQ1) - Round 2 Cherry Picks. shares compounds with RECQ1 inh-1. recombinant RECQ1 DNA unwinding, red fluorescence. Potency, µM (highest dose often 119 µM), most hits filed as inhibitors. hit rate 15% among 1,100. AID 504841, 2011; further: nearly all actives have a fitted effect of over 50% in size
A number is an active result; [ ] = remark or other dose. Rows were chosen to be rich in hits. Some 0.9% of all compounds tested hit in one or more screens of this group. Unless noted, the call rests on the fitted dose curve; in most records, active means well fitted curve in the direction sought with a large enough effect; inconclusive means small, poorly fitted or top-dose-only effect, or another doubt; inactive means no such curve, though single readings can be large; an effect the other way counts as inactive or inconclusive.

How did Nc1cc2nc3ccccc3oc-2cc1=O do in these assays?
RGS12 GoLoco inh: inactive; RECQ1 inh-1: inconclusive; BLM helicase inh: inactive; TexasRed fluor: inactive; APEX1 inh: inactive; TRb SRC2 PPI: inactive; RECQ1 inh-2: inconclusive

What do the screens show for `Cc1cccc(-c2noc(-c3ccc(N4CCN(C)CC4)c([N+](=O)[O-])c3)n2)c1`?
BLM helicase inh: inactive; TexasRed fluor: inactive; TRb SRC2 PPI: inactive

Results for COc1ccc(CNC(=O)C2CCN(c3nnc(-n4c(C)ccc4C)s3)CC2)c(OC)c1 ?
BLM helicase inh: inactive; TexasRed fluor: inactive; TRb SRC2 PPI: inactive

What do the screens show for `O=C(Cn1cc(S(=O)(=O)c2ccc(F)cc2)c(=O)c2cc3c(cc21)OCO3)Nc1ccccc1`?
BLM helicase inh: inactive; TexasRed fluor: inactive; TRb SRC2 PPI: inactive

Results for Cn1c(N)c(C(=O)COC(=O)c2cc(-c3ccco3)nc3ccccc23)c(=O)n(C)c1=O ?
RGS12 GoLoco inh: inactive; RECQ1 inh-1: 28.2µM; BLM helicase inh: inactive; TexasRed fluor: inactive; APEX1 inh: inconclusive; TRb SRC2 PPI: inactive; RECQ1 inh-2: inconclusive

What do the screens show for `Cc1ccc(-c2csc(NC(=O)C3=NN(c4ccccc4)C(=O)CC3)n2)cc1`?
RGS12 GoLoco inh: inactive; RECQ1 inh-1: inconclusive; BLM helicase inh: inactive; TexasRed fluor: inactive; APEX1 inh: inactive; TRb SRC2 PPI: inactive; RECQ1 inh-2: inactive

How did Cc1cc(C)c2nc3c(c([C@H](O)C4CCCCN4)c2c1)CC/C3=C/c1ccc(Cl)cc1 (stereo partly specified) do in these assays?
RGS12 GoLoco inh: inactive[14.2 µM]

Results for COc1cc(/C=C2\CCc3c2nc2ccccc2c3C(=O)O)cc(OC)c1OC ?
RGS12 GoLoco inh: inactive; RECQ1 inh-1: 10µM; BLM helicase inh: 14.1µM; TexasRed fluor: inactive; APEX1 inh: 25.1µM; TRb SRC2 PPI: inactive; RECQ1 conf: 22.4µM; ADP FP counter: inactive; RECQ1 inh-2: inconclusive

Results for CCCCCCCCCC(C)=O ?
TexasRed fluor: inactive; TRb SRC2 PPI: inactive

What do the screens show for `COC/C=C/C1=CC2=CC(=O)C(C)(OC(=O)C3CCCC3)C(=O)C2=CO1` (stereo unspecified)?
RGS12 GoLoco inh: inactive; RECQ1 inh-1: inconclusive; BLM helicase inh: inactive; TexasRed fluor: inactive; APEX1 inh: inconclusive; TRb SRC2 PPI: inactive; RECQ1 inh-2: inconclusive

How did O=C1c2cccc3c([N+](=O)[O-])ccc(c23)C(=O)N1c1ccc(Cl)cn1 do in these assays?
RGS12 GoLoco inh: inactive; RECQ1 inh-1: inactive; BLM helicase inh: inactive; TexasRed fluor: inactive; APEX1 inh: inactive; TRb SRC2 PPI: inactive

How did COC(=O)CCCC1=CC2=CC(=O)C(C)(OC(=O)c3cccs3)C(=O)C2=CO1 (stereo unspecified) do in these assays?
RGS12 GoLoco inh: inactive; RECQ1 inh-1: inconclusive; BLM helicase inh: inactive; TexasRed fluor: inactive; APEX1 inh: inconclusive; TRb SRC2 PPI: inactive; RECQ1 inh-2: inconclusive

What do the screens show for `O=C(CN1C(=O)S/C(=C\c2ccccc2)C1=O)NNC(=O)c1ccccc1O`?
RGS12 GoLoco inh: inactive; RECQ1 inh-1: inactive; BLM helicase inh: inactive; TexasRed fluor: inactive; APEX1 inh: inactive; TRb SRC2 PPI: inactive

What do the screens show for `CC(=O)Nc1ccc(S(=O)(=O)/N=C2/NC(=O)/C(=C\c3ccco3)S2)cc1`?
RGS12 GoLoco inh: inactive; RECQ1 inh-1: inconclusive; BLM helicase inh: inactive; TexasRed fluor: inactive; APEX1 inh: inconclusive; TRb SRC2 PPI: inactive; RECQ1 inh-2: inactive

Results for CCN(CC)C(=O)CSc1nc2ccccc2c(=O)n1-c1cccc(OC)c1 ?
RGS12 GoLoco inh: inactive; RECQ1 inh-1: inactive; BLM helicase inh: inactive; TexasRed fluor: inactive; APEX1 inh: inactive; TRb SRC2 PPI: inactive

How did O=C(O)c1ccc2c(c1)C(=O)N(c1cccc(C(=O)/C=C/c3ccccc3)c1)C2=O do in these assays?
RGS12 GoLoco inh: inactive; RECQ1 inh-1: 6.31µM; BLM helicase inh: inactive; TexasRed fluor: inactive; APEX1 inh: inactive; TRb SRC2 PPI: inactive; RECQ1 conf: inconclusive; ADP FP counter: inactive; RECQ1 inh-2: inconclusive

What do the screens show for `CCCCCCCCCCCO`?
TexasRed fluor: inactive; TRb SRC2 PPI: inactive

What do the screens show for `CC(=O)OC1CCC2(C)C(COc3ccc4ccc(=O)oc4c3)C(C)(O)CCC2C1(C)C` (stereo unspecified)?
RGS12 GoLoco inh: inactive; RECQ1 inh-1: inconclusive; BLM helicase inh: inactive; TexasRed fluor: inactive; APEX1 inh: inactive; TRb SRC2 PPI: inactive; RECQ1 inh-2: inactive

Results for COc1cc2c(cc1OC)C(c1c[nH]c3ccccc13)NCC2 (stereo unspecified) ?
RGS12 GoLoco inh: inactive; RECQ1 inh-1: inactive; BLM helicase inh: inactive; TexasRed fluor: inactive; APEX1 inh: inactive; TRb SRC2 PPI: inactive

What do the screens show for `Cc1nn2c(=O)cc(COC(=O)c3ccc(NC(=O)c4ccc(C(C)(C)C)cc4)cc3)nc2s1`?
BLM helicase inh: inactive; TexasRed fluor: inactive; TRb SRC2 PPI: inactive

Results for Cc1cc2nnc(SCC(=O)Nc3ccc(F)c(Cl)c3)n2c2ccccc12 ?
BLM helicase inh: inactive; TexasRed fluor: inactive; TRb SRC2 PPI: inactive

Results for Cc1ccc(N=Nc2c(O)[nH]c3ccc(F)cc23)cc1 ?
RGS12 GoLoco inh: inactive; RECQ1 inh-1: inactive; BLM helicase inh: inactive; TexasRed fluor: inactive; APEX1 inh: inactive; TRb SRC2 PPI: inactive
